Assay outcomes deposited in PubChem BioAssay by National Center for Advancing Translational Sciences (NCATS).
PKM2 activator – increases activity of human pyruvate kinase M2; P14618; purified PKM2, Kinase-Glo ATP luminescence, activation; response scale: 0% is enzyme alone, no compound; Potency, µM (highest dose often 57.5 µM), inactives show at the top dose activation, actives largely listed as activators; actives 0.34% (n = 260,000); also: potency is read from the fitted curve at half-maximal effect; % is scaled to controls: 0 for no effect and ±100 for the full control effect; nearly all actives have a fitted effect of over 55% in size
Target sequence (P14618 whole entry, looked up): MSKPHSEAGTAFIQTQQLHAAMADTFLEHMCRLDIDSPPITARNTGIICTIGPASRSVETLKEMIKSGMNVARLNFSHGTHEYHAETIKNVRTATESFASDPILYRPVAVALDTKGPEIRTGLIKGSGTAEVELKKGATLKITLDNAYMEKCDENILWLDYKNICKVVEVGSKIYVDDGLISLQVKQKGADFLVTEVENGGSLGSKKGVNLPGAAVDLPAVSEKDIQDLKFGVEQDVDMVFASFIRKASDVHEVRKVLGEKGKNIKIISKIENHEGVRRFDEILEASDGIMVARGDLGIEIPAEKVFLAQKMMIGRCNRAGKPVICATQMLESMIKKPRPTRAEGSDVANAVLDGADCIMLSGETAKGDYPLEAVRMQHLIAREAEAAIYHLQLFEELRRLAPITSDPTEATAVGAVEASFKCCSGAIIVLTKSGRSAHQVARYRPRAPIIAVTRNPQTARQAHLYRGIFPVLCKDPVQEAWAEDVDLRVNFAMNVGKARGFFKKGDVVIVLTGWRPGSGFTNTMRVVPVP
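ATP formation by purified human PK-M2, quantified via coupled luciferase luminescence after 1 h at room temperature with 0.1 mM ADP and 0.5 mM PEP final.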
IL2 activator – IL-2 activation | IL-2 activation reporter assay, cell-based qHTS; stimulated with anti-CD3/CD4/CD28 beads; in transgenic mouse T cells | activation, % (series mostly up to about 46 µM) | actives 0.065% (n = 360,000) | AID 652025; in the data active = activation above about 50%; inconclusive = mostly about 30% to 49%; also: 0% is about no effect
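Readout is EGFP and DsRed signal by fluorescent plate cytometry after 18 h at 37 degrees C. Transgenic mouse T cells (750/well) received compound for 60 min before bead stimulation (anti-CD3, anti-CD4, anti-CD28); memory T cells served as non-tolerant control.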
Apoferritin bind – candidate novel general anesthetic via apoferritin binding | apoferritin/1-aminoanthracene competitive binding, fluorescence | Potency, µM (doses to about 77.5 µM), for the others: top-dose activity change, negative = displacement, actives largely listed as inhibitors | actives 0.074% (n = 350,000) | AID 485281; also: potency is read from the fitted curve at half-maximal effect; % is scaled to controls: 0 for no effect and ±100 for the full control effect; nearly all actives have a fitted effect of over 20% in size
Target sequence (P02791 2-175 limits assumed): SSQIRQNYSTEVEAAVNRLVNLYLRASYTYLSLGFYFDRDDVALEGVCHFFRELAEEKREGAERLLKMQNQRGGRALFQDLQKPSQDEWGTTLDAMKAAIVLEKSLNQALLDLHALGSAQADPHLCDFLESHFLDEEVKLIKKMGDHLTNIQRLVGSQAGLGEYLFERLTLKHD
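Concentration-response curves derived by four-parameter Hill fitting of normalized fluorescence, where compounds displaced 1-AMA from 10 uM horse apoferritin following a brief 10 min room-temperature incubation; propofol titration acted as positive control.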
BRCA1 expr act – activators of BRCA1 expression; Potency, µM (highest dose often 46.1 µM), without a hit: at the highest dose activation, usual class: activators; AID 624202; MCF7-BRCA1-FFLuc reporter, luminescence, 48 h; response scale: scaled: vehicle 0%, 10 µM genistein 100%; actives 1.1% (n = 380,000); also: potency is read from the fitted curve at half-maximal effect; nearly all actives have a fitted effect of over 80% in size
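MCF7 cells carrying a BRCA1-firefly luciferase reporter (2000 cells/well, phenol-red free MEM) were attached for 2 h at 37 °C, then given compounds for 48 h. Luminescence was read 15 min after luciferase reagent; activity normalized to genistein (10 microM) and DMSO.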
a7 integrin act – activators of alpha7 integrin expression for muscular dystrophy; alpha7betagal myoblasts, beta-gal FDG fluorescence, 48 h; AID 624291; Potency, µM (titrated, usually from 38.3 µM), for inactives: at the highest dose activation, hits mostly activators; actives 0.064% (n = 350,000);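 also: potency is read from the fitted curve at half-maximal effect; 100% = response of the positive control SU9516; nearly all actives have a fitted effect of over 60% in size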
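Alpha7betagal+/- myoblasts (passage 13) were plated 16-24 hr, then exposed to compounds (1:260 dilution of DMSO stock) for 48 hours at 37C. After MPER lysis, β-galactosidase reporter activity was read as FDG fluorescence (ex 480/em 540) after 30 minutes.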
Active calls of the source: *; u = inconclusive; x = not tested or not shown; [ ] = remark or other dose. Hits are enriched below; roughly 1.3% of the tested compounds scored in any of these assays. Unless noted, calls follow the shape of the dose curve; as a rule, active = well fitted curve in the direction sought with a large enough effect; inconclusive = small, poorly fitted or top-dose-only effect, or another doubt; inactive = no such curve, though single readings can be large; an effect the other way counts as inactive or inconclusive.

SMILES	PKM2 activator	IL2 activator	Apoferritin bind	BRCA1 expr act	a7 integrin act
Cc1ccc(Cn2ncc3c(N4CCCC4)ncnc32)cc1	12.6µM*	0.0	-2.0%	26.0%	13.5%
CC(C)Nc1oc(-c2cccc3ccccc23)nc1C#N	-2.6%	-0.3	304.8%	14.1µM*	20.3%
Cn1ncc(SCc2ccccc2)c(Cl)c1=O	17.8µM*	-0.4	u	-22.7%	-66.5%
CCOC(=O)c1cc(S(=O)(=O)NCc2ccc(OC)cc2)[nH]n1	x	x	-7.4%	x	x
O=C1OC(c2ccccc2)=C/C1=C/N1CCOCC1	15.8µM*	-0.6	-8.2%	12.6µM*	-25.1%
O=C(Nc1ccc2c(c1)OCCO2)c1cnc2n(c1=O)CCS2	-1.8%	1.3	-6.0%	7.08µM*	-2.0%
Cc1cc(C=Nc2ccc(/C=C/c3ccnc4ccccc34)cc2)ccc1N(C)C	x	x	x	18.2%	x
COCc1nc2oc3ccc(F)cc3c(=O)c2cc1C(=O)OC	x	-4.7	0.8%	3.98µM*	7.0%
CCOC(=O)c1sc(=NC(=O)CCSc2ccccc2)n(C)c1C	-0.9%	-0.6	-11.3%	10µM*	1.2%
CN(c1ccccc1)S(=O)(=O)c1ccc(C(=O)NCc2cccs2)cc1	8.3%	-0.4	-15.6%	-5.7%	11.8%
COc1ccc(CNC(=O)N2CCN(S(=O)(=O)c3ccccc3F)CC2)cc1	x	-3.7	-3.2%	0.0%	7.0%
O=C(NCCc1ccccc1)C(=O)NCC1CCCO1 (stereo not given)	-5.1%	-1.8	-11.4%	12.6µM*	-7.6%
COC(=O)c1ccccc1NC(=O)c1cnc(Nc2ccc(OC)cc2)c2ccccc12	x	x	224.8%	-24.0%	x
C/C(=C\COc1c2ccoc2cc2oc(=O)ccc12)CCC(O)C(C)(C)O (stereo not given)	x	x	-10.4%	x	x
Cn1cc(Cl)c(C(=O)OCC(=O)Nc2nc(-c3ccc(Br)cc3)cs2)n1	-11.8%	0.8	-5.5%	11.2µM*	1.5%
O=C(Nc1ccc2c(c1)OCCO2)c1cccc(Br)c1	-7.8%[11.5 µM]	-1.0	-8.9%	u	-16.9%
O=C(COc1ccccc1)Nc1nc2c(s1)CCCC2	x	-0.1	-4.4%	3.16µM*	19.2%
CCN1CCN(Cc2ccc(NC(=O)Nc3ccccc3Cl)cc2)CC1	-2.4%	-1.5	-10.3%	u	-12.1%
CCCc1nnc(NC(=O)c2cc3ccccc3o2)s1	x	-3.4	-11.1%	5.01µM*	31.6%
NC(=O)c1nsc(C(=O)N(c2ccccc2)C(C(=O)NCc2ccc(F)cc2)c2ccc(O)cc2)c1N (stereo not given)	1.2%	0.1	2.0%	-76.2%	2.24µM*
COc1cc(C=O)ccc1OCCCOc1ccccc1[N+](=O)[O-]	-6.2%	-1.8	-10.1%	7.08µM*	-1.4%
O=C(Nc1cccc([N+](=O)[O-])c1)C(=O)N1CCCCC1	-3.5%	0.7	-6.4%	4.47µM*	7.1%
OCC[n+]1ccc(/C=C/c2c[nH]c3ccccc23)cc1	-13.1%	94.5*	109.4%	-28.6%	-33.9%
COC(=O)CN1C(=O)S/C(=C/c2cc(C)n(C)c2C)C1=O	2.7%	-2.1	u	12.6µM*	-1.1%
Cc1ccc(NC(=O)c2cnccn2)cc1	-17.1%	0.4	-2.2%	107.1%	1.2%
SMILES	PKM2 activator	IL2 activator	Apoferritin bind	BRCA1 expr act	a7 integrin act
COc1ccc2cc(CCNC(=O)c3cc4ccccc4o3)c(=O)[nH]c2c1	0.3%	-1.3	-12.0%	-13.9%	-25.7%
O=C(CSc1ccccc1Cl)c1ccco1	5.3%	-0.1	25.1µM*	87.9%	1.6%
Cc1cc(-c2ccccc2)n(-c2ccccc2)n1	7.3%[11.5 µM]	-1.5	-18.7%	8.91µM*	-5.7%
Cc1cc(C(=O)NCCC2=CCCCC2)ccc1[N+](=O)[O-]	0.1%	-0.8	u	5.01µM*	2.4%
N/C(=N\OC(=O)c1ccccc1[N+](=O)[O-])c1cccnc1	-11.4%	-1.4	-5.9%	45.2%	-4.5%
NS(=O)(=O)c1ccc(S(=O)(=O)N2CCN(c3nc(-c4ccccc4)nc4ccccc34)CC2)cc1	x	x	x	-25.7%	x
C(/C=C/c1ccco1)=N/N1CCN(c2ccccc2)CC1	3.6%	-1.9	-14.9%	10µM*	-2.2%
CCOC(=O)c1c(C)[nH]c(N=Nc2ccc(C)cc2)c1C	-0.3%	-0.3	u	u	-18.9%
O=C(N/N=C/c1ccncc1)c1cccs1	x	-3.8	0.5%	12.6µM*	0.0%
O=C(c1ccco1)N1CCCC(Nc2ccc3c(c2)OCCO3)C1 (stereo not given)	-1.0%	0.4	u	8.91µM*	-18.3%
COc1cc(-c2cc3n(C)c(C)c(CCC(=O)NCc4ccccc4)c(=O)n3n2)cc(OC)c1OC	x	x	-7.0%	x	x
O=C(Nc1ccc(NC(=O)C2CC2)cn1)c1ccccc1	-25.4%	-0.4	-2.8%	u	3.2%
CCOC(=O)c1sc(-c2ccc(Br)cc2)cc1N	0.6%	-1.0	-1.9%	7.08µM*	10.4%
NC(=O)c1nsc(C(=O)N(CC(=O)NC2CCCCC2)Cc2ccc3c(c2)OCO3)c1N	x	x	x	-0.7%	x
CCc1ccc2nc(N3CCN(C(=O)C(C)(C)C)CC3)sc2c1	x	1.1	-9.9%	12.6µM*	0.0%
CCCC(C)(C)C(=O)Nc1ccc(Cl)cc1	x	x	-12.3%	x	x
CCOC(=O)CN1C(=O)S/C(=C/c2ccc(N3CCCCC3)o2)C1=O	-1.9%	10.5	-13.7%	-5.1%	-24.5%
CC(=O)c1ccc(Nc2ccc(-c3ccccc3C)nn2)cc1	-4.3%	-2.1	-16.4%	6.31µM*	20.5%
CC(NC(=O)c1cnn2c1NC(=C1CC1)C=C2C(F)F)c1ccncc1 (stereo not given)	x	x	x	15.8%	x
CCOc1ccc(NC(=O)c2cnccn2)cc1	-14.3%	0.8	1.1%	2.5%	15.3%
COc1cccc(CNC(=O)C2CCN(S(=O)(=O)c3ccc(C)cc3)CC2)c1	x	-1.6	-9.3%	0.0%	10.0%
COc1ccccc1/C=C/CN1CCN(Cc2ccc(C)o2)C(CCO)C1 (stereo not given)	2.7%	-1.3	-11.2%	-4.9%	27.9%
Cc1cc(S(=O)(=O)NCCc2ccccc2)c(C)s1	7.8%	-2.2	8.91µM*	1.1%	4.9%
COc1ccc(OC)c(/C=C/c2nc3ccccc3[nH]c2=O)c1	-7.1%	139.1*	5.7%	-44.8%	11.1%
Cc1cc(C)c(NC(=O)CSc2nc(=O)[nH]c3c2CCCC3)c(C)c1	x	x	-8.8%	x	x
Cn1c(N)c(S(=O)(=O)c2ccc(Br)cc2)c2nc3ccccc3nc21	25.1µM*	-2.1	85.9%	0.0%	7.4%
Cc1c(C(=O)N2CCc3ccccc32)oc2c1C(=O)CC(C)(C)C2	-2.3%	-0.7	-1.9%	12.6µM*	11.7%
